Compounds with a hit are over-represented: about 10% of the library has one in this group of screens.
PNC assembly inh: perinucleolar compartment assembly inhibition; AID 2417; activity change (PNC), negative = inhibition, % at 10 µM; 140,000 compounds, 3.1% hits; PC3M PTB-GFP, PNC prevalence imaging, 16 h; active compounds read low;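 active = readout at or below -70, meaning at least 70% loss of cells showing the perinucleolar compartment, a nuclear body marking cancer cells; inconclusive = readout between -30 and a set limit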
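Read-out is percentage of cells bearing a perinucleolar compartment, from automated 20x imaging of fixed, Hoechst-stained PC3M PTB-GFP cells. Cells were seeded 4 h, then exposed 16 h to compound (23 nl of library stock) in duplicate plates.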
aGal spleen mod: inhibitors or activators of human alpha-galactosidase in spleen homogenate | Potency, µM (series often up to 80 µM), most hits filed as inhibitors | P06280 | AID 2107 | human spleen homogenate, 4MU-alpha-Gal fluorescence, 40 min | 240,000 compounds, 0.008% hits
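qHTS titration in buffer at pH 5.0. Alpha-galactosidase activity in spleen homogenate was measured via 4-methylumbelliferone release from 1 mM fluorogenic substrate after 40 min at 37C and a pH 10 stop. AC50 came from Hill fits of control-normalized data.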
12-hLO inh: 12-hLO (ALOX12) enzyme inhibition | P18054 | purified 12-hLO, xylenol orange hydroperoxide absorbance | Potency, µM (highest dose often 57.1 µM), actives largely listed as inhibitors | 150,000 compounds, 0.12% hits | AID 1452; also: nearly all actives have a fitted effect of over 55% in size
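Purified human 12hLO (150 nM), preincubated 15 min with compound, then 40 uM arachidonic acid for 30 min, room temperature, Hepes pH 7.0 with 0.01% Triton X-100. Hydroperoxide detected by ferrous iron/xylenol orange; 573/405 nm absorbance ratio gives reaction progress.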
ALDH1A1 inh: inhibitors of human aldehyde dehydrogenase 1A1 | P00352 | Purified ALDH1A1, NADH fluorescence, propionaldehyde substrate | Potency, µM (titrated, usually from 75.3 µM), most hits filed as inhibitors | 220,000 compounds, 7.3% hits | AID 1030; active = well fitted inhibition curve with a large enough effect, not every such curve was filed as active; inconclusive = small, poorly fitted or top-dose-only effect, or another doubt; inactive = no such curve, though single readings can be large or run the other way
HPGD inh: inhibitors of human 15-hydroxyprostaglandin dehydrogenase (HPGD); 150,000 compounds, 4.3% hits; AID 894; Potency, µM, most hits filed as inhibitors; P15428; purified HPGD, NADH fluorescence kinetic, PGE2 substrate; active = well fitted inhibition curve with a large enough effect, not every such curve was filed as active; inconclusive = small, poorly fitted or top-dose-only effect, or another doubt; inactive = no such curve, though single readings can be large or run the other way
Target sequence (P15428 whole entry, looked up): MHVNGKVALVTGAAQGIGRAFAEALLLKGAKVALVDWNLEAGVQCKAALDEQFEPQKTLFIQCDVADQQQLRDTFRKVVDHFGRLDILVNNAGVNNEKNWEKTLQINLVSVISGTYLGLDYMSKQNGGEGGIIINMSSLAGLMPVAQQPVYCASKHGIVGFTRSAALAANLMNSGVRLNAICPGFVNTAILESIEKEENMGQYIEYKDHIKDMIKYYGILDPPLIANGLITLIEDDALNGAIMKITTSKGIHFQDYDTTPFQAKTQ
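NADH formation kinetics: reaction with 30 uM PGE2 and 1 mM NAD+ (final), 20 nM enzyme, Tris-HCl pH 8 with Tween 20, after 15 min compound preincubation at room temperature. Fluorescence change, last versus first of five reads.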
GLA inh pH 4.5: blocks human alpha-galactosidase A at pH 4.5 | P06280 | purified enzyme, 4-MU-alpha-Gal fluorescence, pH 4.5 | activity change, negative = inhibition, % at 105 µM | 230,000 tested, under 10 active
Target sequence (P06280 whole entry, looked up): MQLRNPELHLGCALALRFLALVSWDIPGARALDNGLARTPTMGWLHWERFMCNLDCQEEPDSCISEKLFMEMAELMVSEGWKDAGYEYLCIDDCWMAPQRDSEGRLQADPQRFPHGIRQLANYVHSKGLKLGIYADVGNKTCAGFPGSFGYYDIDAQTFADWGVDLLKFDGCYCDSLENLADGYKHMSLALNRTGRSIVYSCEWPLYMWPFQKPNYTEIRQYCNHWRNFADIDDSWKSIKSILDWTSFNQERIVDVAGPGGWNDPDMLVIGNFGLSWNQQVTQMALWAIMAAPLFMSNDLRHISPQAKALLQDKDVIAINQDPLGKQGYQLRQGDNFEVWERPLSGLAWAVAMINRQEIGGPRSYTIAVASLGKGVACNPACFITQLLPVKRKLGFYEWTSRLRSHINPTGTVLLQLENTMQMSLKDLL
A number is an active result; [ ] = dose if it differs, or a comment. Unless noted, calls follow the shape of the dose curve; as a rule, active = well fitted curve in the direction sought with a large enough effect; inconclusive = small, poorly fitted or top-dose-only effect, or another doubt; inactive = no such curve, though single readings can be large; an effect the other way counts as inactive or inconclusive.

For O=C(O)/C(Cc1cn[nH]n1)=N\O the results were 12-hLO inh inactive[11.4 µM], ALDH1A1 inh inconclusive and HPGD inh inactive.
For C=CCN1C(=O)S/C(=C\c2ccc(N3CCOCC3)cc2C)C1=O the results were PNC assembly inh inactive, aGal spleen mod inactive, 12-hLO inh inactive, ALDH1A1 inh 0.891µM, HPGD inh inconclusive and GLA inh pH 4.5 inactive.
Screening c1ccc(Cn2c(SCCN3CCOCC3)nnc2-c2cccnc2)cc1 returned PNC assembly inh inconclusive, aGal spleen mod inactive, 12-hLO inh inactive, ALDH1A1 inh inconclusive, HPGD inh inactive and GLA inh pH 4.5 inactive.
For CCCc1cc(N2CCCC(C(=O)Nc3ccc(OC)cc3OC)C2)n2ncnc2n1 (stereo not drawn) the results were PNC assembly inh inactive, aGal spleen mod inactive, 12-hLO inh inactive, ALDH1A1 inh inconclusive, HPGD inh 28µM and GLA inh pH 4.5 inactive.
`COc1ccc(-c2nc(N)c3ncn([C@H]4O[C@@H](CO)[C@@H](O)[C@@H]4O)c3n2)cc1` gave 12-hLO inh inactive[11.4 µM], ALDH1A1 inh inactive[13.5 µM] and HPGD inh inactive.
Cc1c(-c2ccccc2)[n+](=O)c(-c2ccc(Cl)cc2)c(C)n1[O-] was read as aGal spleen mod inactive, ALDH1A1 inh inconclusive and GLA inh pH 4.5 inactive.
Screening Cc1ccc(NC(=O)Cc2ccc(-n3cccc3)cc2)c(C)c1 returned PNC assembly inh inactive, aGal spleen mod inactive, 12-hLO inh inactive, ALDH1A1 inh inactive, HPGD inh inactive and GLA inh pH 4.5 inactive.
For COc1ccc(CCNC(=S)NC(=O)c2ccccc2)cc1OC the results were PNC assembly inh -100.5, aGal spleen mod inactive, 12-hLO inh 14.1µM, ALDH1A1 inh inconclusive, HPGD inh 25.1µM and GLA inh pH 4.5 inactive.
`Cc1ccc(S(=O)(=O)NCC2CCC(C(=O)NCc3ccc4c(c3)OCO4)CC2)cc1` (stereo not drawn) gave PNC assembly inh inactive, aGal spleen mod inactive, 12-hLO inh inactive, ALDH1A1 inh 7.1µM, HPGD inh inactive and GLA inh pH 4.5 inactive.
Screening Cn1c(Cc2ccccc2)nnc1SCC(=O)Nc1ccc2c(c1)OCO2 returned PNC assembly inh inactive, aGal spleen mod inactive, 12-hLO inh inactive, ALDH1A1 inh inactive, HPGD inh inactive and GLA inh pH 4.5 inactive.
Screening Cc1ccc(-c2nnn(CC(=O)N(Cc3cccs3)C(C(=O)NC3CCCC3)c3ccco3)n2)o1 (stereo not drawn) returned PNC assembly inh inactive, aGal spleen mod inactive, 12-hLO inh inactive, ALDH1A1 inh 22.4µM, HPGD inh inactive and GLA inh pH 4.5 inactive.
`Nn1c(Cc2cccc3ccccc23)nnc1SCc1ccc(Cl)c(Cl)c1` gave PNC assembly inh inconclusive, aGal spleen mod inactive, 12-hLO inh inactive, ALDH1A1 inh inconclusive, HPGD inh 2.8µM and GLA inh pH 4.5 inactive.
CCc1c(C)c(C#N)c2[nH]c3ccccc3n2c1=S was read as aGal spleen mod inactive and GLA inh pH 4.5 inactive.
Screening COc1ccc(C(=O)/C=C/c2ccc(OC3CSC3)cc2)cc1OC returned PNC assembly inh inactive, aGal spleen mod inconclusive, 12-hLO inh inactive, ALDH1A1 inh inconclusive, HPGD inh 14µM and GLA inh pH 4.5 inactive.
CC(C)C(=O)Nc1ncc(C(F)(F)F)cc1Cl was read as PNC assembly inh inactive, aGal spleen mod inactive, 12-hLO inh inactive, ALDH1A1 inh inactive, HPGD inh inactive and GLA inh pH 4.5 inactive.
Screening C=C(C)CN(CC)C(=O)CSc1nc2ncc(Cl)cc2[nH]1 returned PNC assembly inh inactive, aGal spleen mod inactive, 12-hLO inh inactive, ALDH1A1 inh 25µM, HPGD inh 14µM and GLA inh pH 4.5 inactive.
`CCN1CCN(C(=O)c2ccc3c(c2)S(=O)(=O)c2ccccc2C3=O)CC1` gave aGal spleen mod inactive, ALDH1A1 inh 7.9µM and GLA inh pH 4.5 inactive.
Screening CCOC(=O)C1CCCN(c2nc3ccccc3nc2C(C#N)C(=O)OCC)C1 (stereo not drawn) returned PNC assembly inh inactive, aGal spleen mod inactive, 12-hLO inh inactive, ALDH1A1 inh inactive, HPGD inh inactive and GLA inh pH 4.5 inactive.
For CCc1ccc(NCCC(=O)c2ccc(Br)cc2)cc1 the results were PNC assembly inh inactive, aGal spleen mod inactive, 12-hLO inh inactive, ALDH1A1 inh inactive and GLA inh pH 4.5 inactive.
`CCN(CC)C(=O)c1sc(N)c(C(=O)OC(C)C)c1C` gave PNC assembly inh inactive, aGal spleen mod inactive, 12-hLO inh inactive, ALDH1A1 inh inconclusive, HPGD inh 20µM and GLA inh pH 4.5 inactive.
Screening CCOC(=O)/C(C#N)=C1/C(=O)N(Cc2ccccc2)c2ccccc21 returned aGal spleen mod inactive, ALDH1A1 inh 0.112µM and GLA inh pH 4.5 inactive.
For O=S(=O)(c1ccc(Cl)nc1)N1CCN(c2ncccn2)CC1 the results were aGal spleen mod inactive and GLA inh pH 4.5 inactive.
COc1cc(C2C3C(C)N(C)C(=O)N(C)C3N(C)C(=O)N2C)ccc1O (stereo not drawn) was read as PNC assembly inh -100, aGal spleen mod inactive, 12-hLO inh inactive, ALDH1A1 inh inactive, HPGD inh inactive and GLA inh pH 4.5 inactive.
Screening Oc1c(C=Nc2ccccc2)sc(=S)n1Cc1ccccc1 returned aGal spleen mod inactive, ALDH1A1 inh 1.41µM and GLA inh pH 4.5 inactive.
`Cc1cc(C)n(CCc2nc(-c3ccc(C(C)(C)C)cc3)cs2)n1` gave PNC assembly inh inactive, aGal spleen mod inactive, 12-hLO inh inactive, ALDH1A1 inh inconclusive and GLA inh pH 4.5 inactive.
`CC(=O)NCC(=O)OCC(=O)N1c2ccccc2Sc2ccccc21` gave aGal spleen mod inactive, ALDH1A1 inh 25µM and GLA inh pH 4.5 inactive.
`O=C(c1ccc([N+](=O)[O-])cc1)N1CCCC1` gave aGal spleen mod inactive and GLA inh pH 4.5 inactive.
`O=C(O)c1ccc(/C=N\N=C2c3ccccc3-c3ccccc32)cc1` gave 12-hLO inh inactive[11.4 µM], ALDH1A1 inh inactive[13.5 µM] and HPGD inh inactive.
Screening O=C(COC(=O)CCSc1ccccc1)NCc1ccccc1Cl returned PNC assembly inh inactive, aGal spleen mod inactive, 12-hLO inh inactive, ALDH1A1 inh inactive, HPGD inh 17.8µM and GLA inh pH 4.5 inactive.

Screening results (PubChem)
